# Assay results as given in PubChem BioAssay (EPA / NIEHS).
# “And” between values parts separate entries of the source, which are not always exact repeats. Identical values can stand only once. Inconclusive results are not listed. Where a structure was tested more than once in an assay, its records may differ in their call. The source made the active and inactive calls. How the source made its calls: active means hit-call score of the fitted dose curve at least 0.9, where 1 is the maximum; inconclusive means response in the unintended direction; inactive means score below 0.9.
# Target: Cellular tumor antigen p53 (Homo sapiens) (UniProt P04637)
# Assay: TOX21_p53_BLA_p5_ratio: Tox21 HCT-116 p53 Agonism Beta-lactamase Assay, Ratio, Phase 5 (AID 2283599)
# From the text: TOX21_p53_BLA_p5 is a cell-based, single-readout assay that uses HCT116, a human intestinal cell line, […] in a 1536-well plate.TOX21_p53_BLA_p5_ratio is an assay readout measuring reporter gene via receptor activity and designed using inducible reporter (beta lactamase induction) detected with GAL4 b-lactamase reporter gene. The signal is derived from the ratio of cleaved (ch2) to uncleaved (ch1) reporter gene substrate used as the measure of target activity.Data from the assay component TOX21_p53_BLA_p5_ratio was analyzed into 1 assay endpoint. This assay endpoint, TOX21_p53_BLA_p5_ratio, was analyzed in the positive analysis fitting direction relative to DMSO as the negative control and baseline of activity. Using a type of inducible reporter, gain-of-signal activity can be used to understand changes in the reporter gene as they relate to the gene TP53. Furthermore, this assay endpoint can be referred to as a primary readout, because this assay has produced multiple assay endpoints and this ratio serves a reporter gene function to understand target activity. To generalize the intended target to other relatable targets, this assay endpoint is annotated to the DNA binding intended target family, where the subfamily is tumor suppressor.
# Thawing Method: Place 14 mL of pre-warmed thaw medium into a 15 mL of conical tub. Remove the vial of cells to be thawed from liquid nitrogen and thaw rapidly by placing at 37C in a water bath with gentle agitation for 1-2 minutes. Decontaminate the vial by wiping with 70% ethanol before opening in a biological safety cabinet. Transfer the vial contents drop-wise into 14 mL of thaw medium in a sterile 15-mL conical tub. Centrifuge cells at 900 rpm for 4 minutes and resuspend in thaw medium. Transfer contents to the T75 tissue culture flask containing Thaw Medium and place flask in a humidified 37C/5% CO2 incubator. Switch to growth medium at first passage.Propagation Method: Aspirate medium, rinse once in DPBS, add 0.25% Trypsin/EDTA and swirl to coat the cell evenly. Add an equal volume of Growth Medium to inactivate Trypsin after 2-3 minutes incubation at 37C. Centrifuge cells at 900 rpm for 4 minutes and resuspend in growth medium. Cell should be passage or fed at least twice a week.Assay Protocol: Harvest cells from culture in growth medium and resuspend in assay medium. 2.2 Dispense 4000 cells/5 uL/well into 1536-well black/clear bottom plates using a Multidrop dispenser. After the cells were incubated at 37C for 5 hours, 23 nL of compounds dissolved in DMSO were transferred to the assay plate by a PinTool resulting in a 217-fold dilution. Incubate the plates for 16 hours at 37C, 5% CO2. Add 1 uL of 6X LiveBLAzer FRET B/G (CCF4-AM) Substrate Mixture to each well using a BioRAPTR dispenser and incubate the plates at room temperature for 2 hours. Measure fluorescence intensity at 460 and 530 nm emission and 405 nm excitation by an Envision detector. Data is expressed as the ratio of 460nm/530nm emissions. Add 4 uL of Cell-titer Glo to each well using BioRAPTR and incubate the plates at room temperature for 2 hours. Measure fluorescence intensity by a VewLux plate reader.
# Sequence of Cellular tumor antigen p53 (Homo sapiens) (P04637 whole entry, looked up): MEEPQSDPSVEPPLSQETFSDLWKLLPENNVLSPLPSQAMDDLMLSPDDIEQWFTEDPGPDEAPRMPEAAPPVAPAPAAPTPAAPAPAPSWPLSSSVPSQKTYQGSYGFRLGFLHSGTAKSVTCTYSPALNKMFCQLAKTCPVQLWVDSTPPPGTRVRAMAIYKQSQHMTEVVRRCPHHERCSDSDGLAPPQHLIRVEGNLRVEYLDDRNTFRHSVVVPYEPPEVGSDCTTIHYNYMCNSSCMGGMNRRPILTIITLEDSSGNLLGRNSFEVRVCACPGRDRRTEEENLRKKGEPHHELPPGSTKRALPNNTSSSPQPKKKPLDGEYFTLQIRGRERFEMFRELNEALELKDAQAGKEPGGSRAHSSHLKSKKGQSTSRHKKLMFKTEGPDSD
SMILES,outcome,AC50
CCCC(=O)c1cc(O)c(O)cc1O,inactive,
C=CC(=O)OCCOCCOCC,inactive,
CC(C)(C)C(=O)c1ccccc1,inactive,
COc1ccc(Cl)cc1C,inactive,
CCCC/C=C\CCCCCCCCCC=O,inactive,
CCCCCCCCCCCCCCCCCC(=O)OCC(CC)CCCC (stereo not given),inactive,
O=C(Nc1ccccc1)c1cc([N+](=O)[O-])ccc1Cl,inactive,
O=C1c2ccccc2C(=O)N1SC1CCCCC1,inactive,44.8 µM (active)
CC(C)Oc1ccccc1O,inactive,
O=C(O)c1ccc([N+](=O)[O-])cc1,inactive,
CCCCCOC(=O)CCC,inactive,
CC1CC(OC(=O)c2ccccc2O)CC(C)(C)C1 (stereo not given),inactive,
CC(=O)OCCC(C)CC(C)(C)C (stereo not given),inactive,
CCC(=O)/C=C/C1C(C)=CCCC1(C)C (stereo not given),inactive,
CCCCO,inactive,
CCCc1c(OCCCOc2ccc(OCC(=O)O)cc2)ccc(C(C)=O)c1O,,66.6 µM (active)
CC1CCC2CC1C2(C)C (stereo not given),inactive,
C=C(C)C(=O)Nc1ccc(Cl)c(Cl)c1,inactive,74.7 µM (active)
O=C(Cl)c1cccc(C(=O)Cl)c1,inactive,

SMILES,outcome,AC50
CC(=O)C(=O)O,inactive,
Cc1ccc(O)c(C(C)(C)C)c1,,60.5 µM (active) and 67.9 µM (active)
CC(C)CCCCCCCOC(=O)c1ccc(C(=O)OCCCCCCCC(C)C)c(C(=O)OCCCCCCCC(C)C)c1,inactive,
CC1(C)C(=O)N(Br)C(=O)N1Cl,inactive,
OCCN1CCNCC1,inactive,
OC1OC[C@@H](O)[C@H](O)[C@H]1O (stereo not given in full),inactive,
CCC(=O)OCc1ccccc1,inactive,
c1ccc2c(c1)c1cccc3ccc4cccc2c4c31,inactive,40.6 µM (active)
CC(=O)c1c(C)cc(C(C)(C)C)cc1C,inactive,
CC1(C)CCC(C)(C)c2cc(C(=O)Nc3ccc(C(=O)O)cc3)ccc21,,46.2 µM (active)
O=C1CCCCCCCCCCOCCCCO1,inactive,
CC(=O)[C@H]1CC[C@H]2[C@@H]3CC=C4C[C@@H](O)CC[C@]4(C)[C@H]3CC[C@]12C,inactive,
CCO[Si](CCCS)(OCC)OCC,inactive,
Clc1ccc(Cl)c(Cl)c1Cl,inactive,
CC(C=O)Cc1ccc(C(C)C)cc1 (stereo not given),inactive,
CC(C)[C@@H]1CC[C@@H](C)CC1=O,inactive,
CCCCOCCOCCSC#N,inactive,
CCOC(=S)SSC(=S)OCC,inactive,
